Compound activity deposited in PubChem by National Center for Advancing Translational Sciences (NCATS).
TDP-43 yeast inh: rescues yeast growth from TDP-43 toxicity. TDP-43 expressing yeast growth rescue, BacTiter-Glo, 24 h. Potency, µM (titrated, usually from 46.1 µM), for inactives: top-dose growth rescue (activation), hits mostly activators. 1.8% of 410,000 active; further: % of control where 0% means no effect; nearly all actives have a fitted effect of over 50% in size
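Cell-based yeast growth screen: TDP-43 expression induced in galactose, inoculum OD600=0.02 after raffinose pregrowth to mid-log. Read-out BacTiter-Glo luminescence at 24 hr, 30 deg C; inhibition of toxicity seen as signal increase.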
Mito fusion act: inhibitors of mitochondrial division or activators of mitochondrial fusion | S. cerevisiae fusion-defective mutant growth rescue, CellTiterGlo 48 h | 0.23% of 320,000 active | Potency, µM (series often up to 46.1 µM), without a hit: top-dose growth rescue (activation), actives largely listed as activators; further: % of control where 0% means no effect; nearly all actives have a fitted effect of over 45% in size
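S. cerevisiae fusion-defective temperature-sensitive mutants (e.g. fzo1-1, mgm1-5) grown 48 h at 37C in YPEG (ethanol/glycerol non-fermentable) medium with 23 nl compound per well; growth rescue read as CellTiterGlo luminescence.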
Abeta yeast res: compounds reversing amyloid beta toxicity in yeast | yeast expressing A-beta42, growth rescue, OD600, 48 h; response scale: 0% DMSO, 100% iron-clioquinol control | Potency, µM (titrated, usually from 46.1 µM), usual class: activators | 0.063% of 410,000 active | AID 1347071; further: nearly all actives have a fitted effect of over 55% in size
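Growth rescue measured by 600 nm absorbance after 48 h yeast culture at 30 C with compound. Values normalized between DMSO and an equimolar ferric chloride plus clioquinol control.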
aSyn rescue: alpha-synuclein toxicity inhibition in yeast. 0.14% of 370,000 active. Yeast expressing alpha-synuclein, growth rescue, BacTiter-Glo, 24 h. Potency, µM (series often up to 46.1 µM), without a hit: at the top dose growth rescue (activation), most hits filed as activators. AID 652106; further: % of control where 0% means no effect; nearly all actives have a fitted effect of over 65% in size
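Rescue of yeast growth: cells expressing toxic alpha-synuclein, induced in galactose at OD600 0.02, incubated with compound 24 h at 30 C. ATP luminescence quantified growth; inhibitors of toxicity appear as activators.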
FUS suppressor: rescues growth of FUS-expressing yeast; S. cerevisiae FUS-expressing, growth rescue, OD600, 24 h; Potency, µM (doses to about 76.6 µM), hits mostly activators; 0.24% of 390,000 active; AID 1347120;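 further: plate controls were DMSO vehicle for no effect and reference control for full effect; nearly all actives have a fitted effect of over 55% in size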
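Yeast expressing FUS under galactose induction, OD 0.005 in 2% galactose medium; compounds in a dilution series, 24 h at 30C. Growth rescue by absorbance at 600 nm; CP55940 positive control, DMSO negative.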
ERG-DNA inh: ERG Ets/DNA interaction inhibition. AID 624246. P11308. fluorescence polarization, His-ERG Ets domain / labelled DNA. 0.028% of 370,000 active. Potency, µM (series often up to 76.9 µM), for inactives: top-dose FP activity, negative = inhibition, usual class: inhibitors; active means well fitted inhibition curve with a large enough effect in the polarisation, with a control signal flat; inconclusive means small, poorly fitted or top-dose-only effect, or effect the other way, or a change in a side signal; inactive means no such curve, though single readings can be large or run the other way; the % refers to the polarisation;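 further: polarization taken with two DNA probes labelled with fluorescein and Texas red; % of control where 0% means no effect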
Target sequence (P11308 whole entry, looked up, the tested form may be a part): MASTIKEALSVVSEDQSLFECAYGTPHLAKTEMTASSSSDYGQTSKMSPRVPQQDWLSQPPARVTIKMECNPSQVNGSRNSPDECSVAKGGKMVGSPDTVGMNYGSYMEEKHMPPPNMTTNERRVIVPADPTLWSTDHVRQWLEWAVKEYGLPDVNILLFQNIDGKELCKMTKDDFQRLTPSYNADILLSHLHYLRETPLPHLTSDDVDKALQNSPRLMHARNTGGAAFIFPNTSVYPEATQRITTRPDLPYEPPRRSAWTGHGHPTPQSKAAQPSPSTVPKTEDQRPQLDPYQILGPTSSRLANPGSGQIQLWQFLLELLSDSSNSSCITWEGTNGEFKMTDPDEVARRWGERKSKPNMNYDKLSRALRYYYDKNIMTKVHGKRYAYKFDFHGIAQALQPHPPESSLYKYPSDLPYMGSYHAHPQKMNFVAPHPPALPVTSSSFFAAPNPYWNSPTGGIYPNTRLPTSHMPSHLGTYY
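His-tagged ERG Ets domain (1 uM in the protein solution; 300mM KCl, 50mM Tris-HCl, 1mM EDTA, 1mM DTT, pH 7.5) received compound, then a probe mix of 5 nM fluorescein-DNA and 100nM Texas-615-DNA. Fluorescence polarization was read for both dyes.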
Active calls of the source: *; i = inactive; ? = inconclusive; . = no result shown; ! = not active in a repeat; [ ] = remark or other dose. A selection: hits, their analogues and other compounds. The true share with any hit is near 2.2%. Unless noted, the call rests on the fitted dose curve; in most records, active means well fitted curve in the direction sought with a large enough effect; inconclusive means small, poorly fitted or top-dose-only effect, or another doubt; inactive means no such curve, though single readings can be large; an effect the other way counts as inactive or inconclusive. Potency means the concentration at half of the fitted maximal effect.

SMILES | TDP-43 yeast inh | Mito fusion act | Abeta yeast res | aSyn rescue | FUS suppressor | ERG-DNA inh
CCN(CC)CC#CCOC(=O)C(O)(c1ccccc1)C1CCCCC1 (configuration not stated) | 24% | 23µM*! | i | -2% | i | -4%
O=C(Nc1ccccc1C(=O)Nc1ccc(Cl)cc1)c1cccnc1 | 14µM* | 7% | i | -3% | i | -7%
CCC(C)NC(=O)C1CCN(S(=O)(=O)c2ccc3c(ccn3CC)c2)CC1 (configuration not stated) | 15% | . | i | . | i | -1%
CCCCCCC1CCC(C(=O)NC(C(=O)O)C(C)C)CC1 (configuration not stated) | 20µM* | . | i | . | i | -7%
O=C(Cn1cccc1C(=O)c1ccccc1)NCCCc1ccccc1 | -3% | 7% | i | -6% | i | -1%
COc1cc(/C=C/[N+](=O)[O-])ccc1OC(=O)/C=C/c1ccc(F)cc1 | 0.71µM* | -11% | i | -18% | i | -5%
CCN1C(=O)C2(c3ccccc31)c1c(oc3ccc(C)cc3c1=O)C(=O)N2CCCOC(C)C (configuration not stated) | 0% | . | i | . | i | -7%
CC(C)[C@H](NC(=O)c1ccc(Cl)cc1Cl)C(=O)NNc1cccc(C(=O)O)c1 | 0% | . | i | -1% | . | 8%
O=C(CN1CCN(c2nc(-c3ccccc3)cs2)CC1)Nc1ccc(Cl)c(Cl)c1 | . | . | . | . | i | .
O=C(CSc1cccc[n+]1[O-])C12CC3CC(CC(C3)C1)C2 | 14µM* | 7% | ? | 7% | i | 10%
Clc1cccc(Cl)c1/C=C/c1ccn[nH]1 | 22µM* | 28% | i | -4% | i | 14%
Cn1nnc(NC(=S)NC(=O)c2cccs2)n1 | 11% | -4% | i | -16% | i | -2%
O=C(Nc1ccc(N2CCOCC2)cc1Cl)C1CCN(C(=O)OCc2ccccc2)CC1 | 0% | -4% | 10µM* | 0% | i | -2%
Cc1nc(Nc2ccccc2)sc1C(=O)Nc1ccccc1 | 10µM* | 1% | i | -1% | i | -2%
Cc1cc(N2CCC(C)CC2)nc2ccc(NC(=O)Cc3ccccc3Br)cc12 | 2% | . | i | . | i | -4%
C[C@H]1[C@@H](OC(=O)Nc2ccccc2F)CC[C@@]23CCCN2C(=O)CCC[C@@H]13 | . | . | . | . | i | .
Cc1cc(C)c(C)c(S(=O)(=O)N2CCN(c3ccc(O)cc3)CC2)c1C | ? | ? | i | 16µM* | i | 1%
CC(=O)c1ccc2c(c1)CC1(C2)Cc2cc3c(cc2C1)C(=O)CC3 (configuration not stated) | 16µM* | . | i | -10% | . | .
CCC(=O)N1CCc2cc(Br)cc(S(=O)(=O)CCC(=O)NCc3cccc(OC)c3)c21 | 14% | . | i | . | i | 4%
O=S(=O)(c1ccc2ccccc2c1)N1CCN(c2ccc(O)cc2)CC1 | 11µM* | . | i | ? | i | 2%
CCn1nc(C)c2c(-c3ccccc3)cc(=O)n(C(C)C(=O)NCCc3ccc(OC)c(OC)c3)c21 (configuration not stated) | 16µM* | . | i | . | i | -6%
CNC(=S)N1CCN(c2c(F)cc3c(=O)c(C(=O)O)cn(C4CC4)c3c2OC)CC1C (configuration not stated) | 4% | 2% | i | -5% | i | 4%
CN(Cc1ccccc1)C(=O)CCn1c(=O)oc2ccccc21 | 15% | -3% | i | 9% | i | -6%
Cc1ccc2c(c1)C1CS(=O)(=O)N(Cc3ccccc3)CN1C2 (configuration not stated) | . | . | . | . | i | .
O=C(CCn1c(=O)oc2ccccc21)Nc1nc2ccccc2s1 | 28µM* | 12% | i | 6% | i | -11%
SMILES | TDP-43 yeast inh | Mito fusion act | Abeta yeast res | aSyn rescue | FUS suppressor | ERG-DNA inh
NC(=S)N/N=C/c1ccc(-c2ccccc2)o1 | 11µM* | 0% | ? | 10% | i | -11%
CCOC(=O)CC[C@@H]1CC[C@]2(CCCN(C(=O)C3CCCCC3)C2)O1 | . | . | . | . | i | .
Cc1ccc(OCC(=O)NNC(=S)NC(=O)c2ccc(Br)o2)c(C)c1 | ? | -11% | ? | ? | i | 0%
CCc1cccc(C)c1NS(=O)(=O)c1cc2[nH]c(=O)c(=O)[nH]c2cc1C | 21% | . | i | . | i | 3%
O=C(OCc1nc2ccsc2c(=O)[nH]1)c1ccc(Cl)nc1 | ? | 3% | i | 10% | i | 10%
Cc1c(NC(=O)C(=O)/C=C(/O)c2ccccc2)c(=O)n(-c2ccccc2)n1C | -49% | -5% | i | 11% | . | 1%
COc1ccc(C(C)=O)cc1CC1(C)C(=O)Nc2ccc(OC(F)(F)F)cc21 (configuration not stated) | -18% | . | i | -17% | ? | .
Cc1ccc(Cl)cc1N1CCN(C(=O)CNC(=O)c2ccc(Br)o2)CC1 | 17% | 16µM* | i | 27% | . | .
c1ccc(Cc2ccc(OCCn3cncn3)cc2)cc1 | ? | 3% | i | 3% | i | -1%
OCCCNc1c2c(nc3cc(-c4ccc(Cl)cc4)nn13)CCC2 | 16% | 14µM* | i | -14% | i | 3%
CCSc1nnc(NC(=O)CSc2nccn2-c2cc(C)cc(C)c2)s1 | 23% | 7% | i | 4% | i | -3%
Cc1ccc(Nc2nc(-c3ccccc3)nc3ccccc23)cc1 | 13µM* | . | i | -31% | i | 3%
COc1c(Cl)cc(C(=O)O)cc1Cl | 35µM* | . | i | -9% | i | 0%
O=S(=O)(NC(=S)NC1CCCCC1)c1ccc(Br)cc1 | 20µM* | 10% | i | 11% | i | 0%
COc1c(F)cccc1C1=CC(=O)C[C@H](c2ccc3c(c2)OCO3)C1 | 22µM* | ? | i | 10% | i | -11%
Cc1cccc(NC(=O)NCCn2c(=O)oc3ccc(C)cc32)c1 | 14% | . | i | . | i | 2%
Cc1ccc(S(=O)(=O)NCCc2ccc(S(N)(=O)=O)cc2)cc1 | -13% | -1% | i | . | i | -16%
Fc1ccc(-n2ncc3c(NCCC4=CCCCC4)ncnc32)cc1 | ? | . | i | . | i | 0%
CC(=O)NC1CC2CCCC(C1)N2S(=O)(=O)c1cccc(F)c1 (configuration not stated) | -5% | 6% | i | -1% | 32µM* | 14%
Fc1ccc(CNC(=S)Nc2ccc(Cl)cc2)cc1 | ? | -20% | i | 0% | i | 0%
